# Sampled rows, rich in hits. Any-hit rate of the full collection: about 3.5%.
# MITF inh: inhibitors of human MITF | inhibition, % at 2.6 µM | AlphaScreen MITF homodimerization, bead proximity signal | 650,000 compounds, 0.91% hits | O75030; in the data active means inhibition above about 50%;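 further: 0% = vehicle wells with protein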
# Target sequence (O75030 whole entry, looked up): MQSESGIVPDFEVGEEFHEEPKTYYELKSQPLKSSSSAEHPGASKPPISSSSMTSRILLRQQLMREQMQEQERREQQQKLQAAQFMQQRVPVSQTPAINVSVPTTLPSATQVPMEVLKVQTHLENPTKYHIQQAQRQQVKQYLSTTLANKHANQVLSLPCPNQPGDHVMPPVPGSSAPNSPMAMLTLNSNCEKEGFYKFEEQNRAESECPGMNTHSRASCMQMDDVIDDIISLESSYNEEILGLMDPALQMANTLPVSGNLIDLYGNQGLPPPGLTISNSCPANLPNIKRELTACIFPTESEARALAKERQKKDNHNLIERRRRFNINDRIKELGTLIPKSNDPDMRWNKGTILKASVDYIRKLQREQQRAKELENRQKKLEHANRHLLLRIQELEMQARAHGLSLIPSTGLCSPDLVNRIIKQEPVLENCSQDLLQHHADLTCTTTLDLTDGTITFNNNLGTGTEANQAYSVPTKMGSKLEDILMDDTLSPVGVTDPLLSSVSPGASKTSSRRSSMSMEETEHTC
# FBW7 act: human FBW7 E3 ligase activation, primary screen | 650,000 compounds, 0.13% hits | AID 1259310 | normalized activity (activation), % at 26.1 µM | Q969H0 | AlphaScreen FBW7–phospho-cyclin E peptide binding, activator screen; in the data active means normalized activity above about 1.9%;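 further: purified mutant Fbw7 with reduced substrate affinity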
# GPR151 activ: activators of human GPR151; Q8TDV0; PathHunter beta-arrestin GPR151 cells, luminescence; activation, % at 11.2 µM; AID 1508602; 650,000 compounds, 1% hits; in the data active means activation above about 4.9%;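 further: 0% = median of compound wells and 100% = cells with positive control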
# TEAD-YAP inh: TEAD-YAP interaction inhibition; inhibition, % at 9.12 µM; 640,000 compounds, 1.4% hits; AID 1259422; HEK-TIYL cells, TEAD-Gal4/YAP UAS-luciferase luminescence; in the data active means inhibition above about 32%;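 further: 0% = median of test compound wells and 100% = reference inhibitor wells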
# MITF confirm: human MITF inhibition, confirmation; AlphaScreen MITF homodimerization, biotin/His-MITF beads; 4,700 compounds, 16% hits; inhibition, % at 2.6 µM; shares compounds with MITF inh;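 active means inhibition above a cutoff derived from the DMSO control wells, cut at about 28% in these data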;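 further: 0% = MITF dimer wells with DMSO only; inhibitors lower the bead chemiluminescence by keeping MITF from dimerizing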
# AlphaScreen DR: counter-screen: compounds optically interfering with AlphaScreen; shares compounds with MITF inh; AlphaScreen optical interference counterscreen, cell-free; IC50, µM; 480 compounds, 6% hits; call rule not given here
# AS interf ctr: counter-screen: compounds optically interfering with AlphaScreen; 4,700 compounds, 7.6% hits; LysRS AlphaScreen counterscreen, signal interference, triplicate; AID 1259376; shares compounds with MITF inh; inhibition, % at 2.6 µM;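 active means inhibition above a cutoff derived from the DMSO control wells, cut at about 30% in these data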
# Active calls of the source: *; · = no result shown.
SMILES,MITF inh,FBW7 act,GPR151 activ,TEAD-YAP inh,MITF confirm,AS interf ctr,others
CCOC(=O)C(C)Oc1ccc2c(=O)c(-c3ccc(OC(C)C)cc3)coc2c1 (stereo unspecified),-4,0,1,0,·,·,
c1ccc(CNCc2cn(-c3ccccc3)nc2-c2ccncc2)cc1,-8,0,-1,-2,·,·,
Cc1cc(Cl)c(OCCn2ccnc2)c(Br)c1,27,0,-1,-16,·,·,
CCOc1ccccc1OCCN1CCCCC1,39,1,0,-5,·,·,
Cc1cc2c(N3CCC(C(N)=O)CC3)ncnc2s1,9,0,0,6,·,·,
Cc1cccc2sc(NNC(=O)c3c(F)cccc3F)nc12,-5,0,-1,8,·,·,
NC(=O)c1ccc(NC(=O)c2ccc(S(=O)(=O)Nc3ccccc3)cc2)cc1,0,0,-1,6,·,·,
c1cc(CNc2ccn3ncc(-c4ccc5c(c4)OCO5)c3n2)ccn1,9,0,0,26,·,·,
O=C(Nc1ccccc1F)c1c(O)c2cccc3c2n(c1=O)CC3,-7,0,1,-13,·,·,
O=C(Nc1ccc(N2CCOCC2)cc1)C1CC(=O)N(CCc2ccccc2)C1 (stereo unspecified),9,0,-1,4,·,·,
CC(=O)Oc1ccccc1NC(=O)CCc1ccccc1,-20,0,2,-35,·,·,
NCC1OC(=O)C(Oc2ccccc2)=C1Br (stereo unspecified),59*,-1,0,15,77*,-18,AlphaScreen DR=>6.5
CCOc1ccccc1N1CCN(Cc2ccoc2)CC1,53*,0,0,2,4,-2,
CC(NC(=O)CCSCc1ccccc1F)c1ccccc1 (stereo unspecified),59*,0,-2,-27,2,-3,
Oc1cccc(-c2cnc3c(Nc4ccccc4)nccn23)c1,-12,0,-3,3,·,·,
COc1ccc2nc(-c3ccco3)c(-c3ccco3)nc2c1,52*,0,-2,-1,66*,19,AlphaScreen DR=>5.8
CN1CCN(CCOCCOc2ccc(Cl)cc2C(C)(C)C)CC1,68*,0,2,2,16,33*,
CC(C)[C@@H](Cn1nnc2ccccc21)NC(=O)Cc1ccccn1,8,0,-1,3,·,·,
COCc1cc(CN2CCN3C(=O)[C@H](Cc4ccc(O)cc4)NC(=O)[C@H]3C2)ccc1OC,16,1,0,3,·,·,
O=C(c1ccco1)N1CCN(Cc2ccncc2)CC1,82*,0,-1,-1,7,27,
CCOc1ccc(OCC(=O)Nc2ccccc2CC)cc1,2,0,-1,-8,·,·,
COCC(C)n1c(C)cc(C(=O)COC(=O)c2oc3ccccc3c2C)c1C (stereo unspecified),5,0,-1,0,·,·,
CCN1CCN(CCCOc2ccc(C#N)cc2)CC1,72*,0,-1,18,12,18,
COc1ccccc1OCCN1CCOCC1,54*,0,-1,-4,6,9,
Cc1ccc(-c2cc(C(=O)Nc3ccccc3Br)c3ccccc3n2)cc1,56*,0,0,-14,8,11,
SMILES,MITF inh,FBW7 act,GPR151 activ,TEAD-YAP inh,MITF confirm,AS interf ctr,others
CCCC(=O)Nc1ccc2c(c1)C(=O)N(C1CCCCC1)C2=O,58*,0,-1,11,-5,-8,
O=C1/C(=C\c2ccco2)CC2CC1C/C(=C/c1ccco1)C2=O,52*,0,-2,1,17,-12,
COc1cc(CN2CCN(Cc3cccc(Br)c3)CC2)cc(OC)c1OC,69*,0,0,7,8,13,
CS(=O)(=O)N1CCN(Cc2ccccn2)CC1,77*,-1,-1,-6,7,15,
COc1ccc(C)cc1NC(=O)CN(CCc1ccccc1)S(=O)(=O)c1ccc(Br)cc1,11,0,-2,3,·,·,
CN1CCN(CC(O)Cn2cc(/C=N/O)c3ccccc32)CC1 (stereo unspecified),59*,0,-2,-3,13,11,
Cc1ccc(CN2CCN(CCCc3ccccc3)CC2)cc1,66*,0,2,6,-13,-2,
CCC(=O)N1c2c(C)cc(C)cc2-c2c(ssc2=S)C1(C)C,26,-1,1,6,·,·,
COc1ccc(OCCN2C(=O)c3ccc4c5c(ccc(c35)C2=O)CC4)cc1,17,0,1,-1,·,·,
COc1cc(NC(=O)CSc2nc(-c3ccccc3)cc(=O)[nH]2)cc(OC)c1,-7,0,1,-3,·,·,
O=C(O)CCN(CCC(=O)O)c1ccc(O)cc1,69*,-1,2,-19,48*,-10,AlphaScreen DR=>6.5
COC(=O)[C@H](CCSC)NC(=O)c1ncccc1Oc1nc(OC)cc(OC)n1,17,0,-1,3,·,·,
CCOC(=O)c1c(NC(=S)N2CCN(S(C)(=O)=O)CC2)sc2c1CCCC2,69*,0,1,5,11,7,
O=C(c1ccc(-c2cnn(-c3ccc(Cl)cc3)c2)nc1)N1CCOCC1,58*,1,-2,10,9,16,
CCCS(=O)(=O)N1CCN(Cc2nc3ccc(OC)cc3[nH]2)CC1,66*,0,2,-10,1,21,
O=C(Cc1ccccc1)N1CCC(N2CCCC2)CC1,7,0,-1,12,·,·,
Cn1c(Nc2ccc(-n3cc(CC(=O)NCc4nc5ccccc5[nH]4)c4ccccc43)nn2)nc2ccccc21,10,0,1,-16,·,·,
N#C/C(=C(/O)COC(=O)c1cc2c(s1)CCC2)c1nc2ccccc2[nH]1,87*,0,-1,10,82*,3,AlphaScreen DR=>7.1
COc1ccc2c(=O)c(-c3ccccc3)coc2c1,2,0,-9,29,·,·,
O=C(OC1CCCC1=O)c1ccc(N2CCCC2=O)cc1 (stereo unspecified),62*,0,-2,-21,44*,10,AlphaScreen DR=>7.2
COc1ccc(N=C(C)C2=C(O)c3ccccc3C2=O)c(OC)c1,-6,0,2,-17,·,·,
CN1CCc2nc(SCc3ccccc3Cl)c(C#N)c(-c3cccs3)c2C1,6,0,-1,-6,·,·,
CCOC(=O)NC1(C(F)(F)F)NC(=O)N(Cc2ccccc2)C1=O (stereo unspecified),10,0,0,5,·,·,
COc1ccc(CNC(=O)CNCC2(N3CCOCC3)CCCCC2)cc1,55*,0,0,2,-6,-3,
COC(=O)c1sc2nc(C)nc(SC3CCOC3=O)c2c1C (stereo unspecified),18,0,0,6,·,·,
CCOC(=O)C1=C(C)N=c2s/c(=C/c3ccc(N4CCN(C)CC4)o3)c(=O)n2C1c1ccc(F)cc1 (stereo unspecified),-19,0,0,-19,·,·,
Cc1sc2nc(C)n3c(=O)n(CC(=O)NCc4ccco4)nc3c2c1C,51*,0,2,5,29*,9,AlphaScreen DR=>6.5
O=[N+]([O-])c1ccc(S(=O)(=O)N2CCN(Cc3cccc(Cl)c3)CC2)cc1,64*,0,0,8,9,11,
O=C(N/N=C\C(Br)=C\c1ccccc1)c1ccccn1,-5,0,-2,0,·,·,
CCN1/C(=C\c2c(O)c(=O)c2=O)Sc2ccccc21,11,0,-1,-5,·,·,
